In article PMC10726135, “HNF4α isoforms regulate the circadian balance between carbohydrate and lipid metabolism in the liver”:
Whole data set: some 18,000 sequences, median “log2 normalized intensity” near 0.36, cut for the highest 2% near 7.3. For the sample, the highest values were picked, then their nearest neighbours and some sequences at random.

biological target: T1, HNF4alpha8 (COS-7 nuclear extract) (Homo sapiens, UniProt P41235-5 1-452); test: protein-binding microarray; COS-7 nuclear extract on double-stranded Agilent 4x180k PBM; binding buffer, salt, pH and temperature not given in the material; high values mean tight binding; conditions: chain copies: 2; label: 3' end of strand 1 on the slide; dsDNA, one strand shown
T1 sequence: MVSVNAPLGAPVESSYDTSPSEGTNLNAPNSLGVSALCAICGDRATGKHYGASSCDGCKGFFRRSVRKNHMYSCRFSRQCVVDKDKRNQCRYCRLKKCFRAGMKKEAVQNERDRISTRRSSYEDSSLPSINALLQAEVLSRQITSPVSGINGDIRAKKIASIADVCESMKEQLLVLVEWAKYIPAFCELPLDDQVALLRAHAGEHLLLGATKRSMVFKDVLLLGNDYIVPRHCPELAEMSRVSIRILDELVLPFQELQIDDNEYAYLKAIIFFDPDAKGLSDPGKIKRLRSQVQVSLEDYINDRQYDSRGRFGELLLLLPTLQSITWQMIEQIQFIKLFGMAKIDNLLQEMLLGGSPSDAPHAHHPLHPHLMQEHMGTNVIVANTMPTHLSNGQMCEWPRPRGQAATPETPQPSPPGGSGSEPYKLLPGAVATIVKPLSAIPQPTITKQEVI
Procedure, shortened: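 Binding signal was defined as the normalized, background-corrected gProcessedSignal reported by Agilent software. It came from nuclear extracts of COS-7 cells transiently transfected with a human HNF4α isoform expression vector, applied to a custom Agilent SurePrint G3 4x180k array. That array held ~44,000 test sequences in quadruplicate as double-stranded ~60-nt oligonucleotides, and bound HNF4α was imaged at 2-µm resolution on an Agilent G2565CA scanner.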

| Sequence | binding signal [log2 normalized intensity] |
| --- | --- |
| AAGTATCTCGGTCAAACCTTTGACCCTTTAGCCTAGGGAGATTAGAGTATCGGTCGA | 6.9 |
| GCTCTCCGTGGACTTTGCCCCCTACAGTTTGCCTAGGGAGATTAGAGTATCGGTCGA | 10.5 |
| GTGACTTGAAAGGGACTTAGAATCGAATTGGCCTAGGGAGATTAGAGTATCGGTCGA | -0.0805 |
| AGCATATTTGGCCACATCCTGTCTCCTTTAGCCTAGGGAGATTAGAGTATCGGTCGA | 1.11 |
| ATTGACATTTGGGGTCAGATAATTCTTTGCGCCTAGGGAGATTAGAGTATCGGTCGA | 2.42 |
| AAAGATTGCAGCAAGGAATTCAACCCTTGTGCCTAGGGAGATTAGAGTATCGGTCGA | 2.23 |
| TGGGCCAAAGGTCATACCTGTCTAGGTGGAGCCTAGGGAGATTAGAGTATCGGTCGA | 4.74 |
| CAGTCACAGCAGTGGACTTTGACCTTGGCAGCCTAGGGAGATTAGAGTATCGGTCGA | 9.69 |
| CAGAGAGAAGCCACTGCGACCTTTGCCCTCGCCTAGGGAGATTAGAGTATCGGTCGA | 10 |
| AGAGCGATCAAAGGTCACAGAGACCACAGGGCCTAGGGAGATTAGAGTATCGGTCGA | 5.89 |
| AAGATAATGGGTCCGAAGGTCAGCTGACCAGCCTAGGGAGATTAGAGTATCGGTCGA | 5.57 |
| CAGGTGGGAGGGGTGGACTTTGGCTTTTCCGCCTAGGGAGATTAGAGTATCGGTCGA | 6.31 |
| CCCTCGACCTTTGCCCTCCATAAGGGGGAGGCCTAGGGAGATTAGAGTATCGGTCGA | 6.74 |
| TCACCTCGCTCCCCTCCTGTCAGTTTATTTGCCTAGGGAGATTAGAGTATCGGTCGA | 2.3 |
| GTGTGGGACTTTGGTCTGCTGAGTCTCATGGCCTAGGGAGATTAGAGTATCGGTCGA | 2.52 |
| TCAAGCTCAATGCAACCAGTTGGTGGGTCAGCCTAGGGAGATTAGAGTATCGGTCGA | 1.44 |
| CTAGGCTCCAGGGCACTGCCCTTTGGAACCGCCTAGGGAGATTAGAGTATCGGTCGA | 7.42 |
| CTGAGGTTAAAGTCCACATTCTTTAGCATAGCCTAGGGAGATTAGAGTATCGGTCGA | 6.12 |
| ATTCACATCTCCAGTTCCAAAGTCCAGGTGGCCTAGGGAGATTAGAGTATCGGTCGA | 6.55 |
| TCAGTTGCAGAAAAACAGGTTCTGCAACACGCCTAGGGAGATTAGAGTATCGGTCGA | 0.876 |
| CTCCCAAATCTTCTTTAAGCTATGTGGTGGGCCTAGGGAGATTAGAGTATCGGTCGA | 0.933 |
| CTCGGCATCATGCCCTTTGGCCCCCAGAGCGCCTAGGGAGATTAGAGTATCGGTCGA | 7.18 |

| Sequence | binding signal [log2 normalized intensity] |
| --- | --- |
| CTGACCTCAAGTGACCTTTGACCTCTGGCCGCCTAGGGAGATTAGAGTATCGGTCGA | 11.2 |
| AGGTCGCAAGCACTGGCTCTGGGGTCAAAGGCCTAGGGAGATTAGAGTATCGGTCGA | 4.08 |
| AGATTTGAATATGTACATGGACTTTGAACCGCCTAGGGAGATTAGAGTATCGGTCGA | 10.6 |
| AAAGGGCAAAGGTCAGCTCATTCCCTAGGGGCCTAGGGAGATTAGAGTATCGGTCGA | 6.71 |
| CAATCCCATGACCTTTGTACTAATGATTTGGCCTAGGGAGATTAGAGTATCGGTCGA | 6.73 |
| AACTGTACTTTGGACTGGGGACCTGGTCTGGCCTAGGGAGATTAGAGTATCGGTCGA | 4.79 |
| AAGGCTGTCACACTGGCCTTTGCCCTCGCTGCCTAGGGAGATTAGAGTATCGGTCGA | 5.82 |
| CAATGACCTTTGACCCTTCTCTGGGAGAAAGCCTAGGGAGATTAGAGTATCGGTCGA | 8.44 |
| CCATCAGTGGACTTTGACCTTGTTTTCAATGCCTAGGGAGATTAGAGTATCGGTCGA | 9.54 |
| CCCTCTGAGTGTTTGACCTTTCACCCAGAAGCCTAGGGAGATTAGAGTATCGGTCGA | 7.2 |
| GATTTTCAGGTTCCCCAGTGAGGATGTGTGGCCTAGGGAGATTAGAGTATCGGTCGA | 1.53 |
| TTCCTTATCTGGAATTCCTCCTCCTGTTTGGCCTAGGGAGATTAGAGTATCGGTCGA | 0.85 |
| CAAATAACATTCCTAACATTCTTCCTCACAGCCTAGGGAGATTAGAGTATCGGTCGA | -0.982 |
| TGCACTTTACGTAAGATAAGGTGAACATACGCCTAGGGAGATTAGAGTATCGGTCGA | 1.09 |
| TTATCAGGACTTTGTGATTACATTGAGTCCGCCTAGGGAGATTAGAGTATCGGTCGA | 1.97 |
| TAGAAGCAGTGGGACAAAGGTCACAGGAAAGCCTAGGGAGATTAGAGTATCGGTCGA | 5.05 |
| ATGTCAGGAGCCCCACTGTAGTAAGGGAGTGCCTAGGGAGATTAGAGTATCGGTCGA | -0.892 |
| GTCACTGCTCAAAAACACTCAGTTAATTATGCCTAGGGAGATTAGAGTATCGGTCGA | -0.0424 |
| AGACATCGACCTTTGTGGGCTTCAGACATTGCCTAGGGAGATTAGAGTATCGGTCGA | 2.32 |
| TCTTTAGGCCAAACAAAAATATGGACTTTGGCCTAGGGAGATTAGAGTATCGGTCGA | 6.57 |
| GCCAGGCAGGACAGTTTTGTGTGTTTAATGGCCTAGGGAGATTAGAGTATCGGTCGA | 0.878 |
| ACCCACCCACACCTCCCCTTTGTTTAACTTGCCTAGGGAGATTAGAGTATCGGTCGA | 2.79 |

| Sequence | binding signal [log2 normalized intensity] |
| --- | --- |
| GTCTGACCAACCTGTCCAAAGGTCATCTGTGCCTAGGGAGATTAGAGTATCGGTCGA | 7.75 |
| TTGATATTTATCAAGATGAACTTTGACCCAGCCTAGGGAGATTAGAGTATCGGTCGA | 11.2 |
| TCTTATTTACCGAAATGTGGGTGAGGCTGTGCCTAGGGAGATTAGAGTATCGGTCGA | 1.67 |
| GGTGAAGGGGTCACCTCGCTCCCCTCCTGTGCCTAGGGAGATTAGAGTATCGGTCGA | 1.02 |
| ACAGTTCTGATACATTGGACAACTGTACTTGCCTAGGGAGATTAGAGTATCGGTCGA | 2.21 |
| CCTTTGAGATAGCTATGATTATCCTTATCTGCCTAGGGAGATTAGAGTATCGGTCGA | -0.293 |
| ACAGCGTTTTCCCATTCATGACATTGATTTGCCTAGGGAGATTAGAGTATCGGTCGA | 1.47 |
| GAAGCTGGTAGCATGGCTCAGTCCAAGTCCGCCTAGGGAGATTAGAGTATCGGTCGA | 0.896 |
| ACTTTAACCTTTAGATTACTAGGAATTGATGCCTAGGGAGATTAGAGTATCGGTCGA | 1.53 |
| ACTGCTCCAGTGGACATTGGCCCTTTGACCGCCTAGGGAGATTAGAGTATCGGTCGA | 6.76 |
| ATGTTAGTCTTGAGTCCCAAAGTCCAAAGGGCCTAGGGAGATTAGAGTATCGGTCGA | 6.25 |
| CCATGACCTTTGTACTAATGATTTGTAAATGCCTAGGGAGATTAGAGTATCGGTCGA | 6.03 |
| ATCTTTGACCTGGAGCATGACCCTTTGCAGGCCTAGGGAGATTAGAGTATCGGTCGA | 3.64 |
| CCCTGACCAAGGGTCATGCTGGTCTCCTTGGCCTAGGGAGATTAGAGTATCGGTCGA | 2.46 |
| CACCTTCTTCCTAGGCAATCCCATGACCTTGCCTAGGGAGATTAGAGTATCGGTCGA | 3.52 |
| TTTTGAATGACAGTGTCAGGACCTTGCTCCGCCTAGGGAGATTAGAGTATCGGTCGA | 2.73 |
| ATAGCTGCCTGTGTGTTCTGCTATTCATTAGCCTAGGGAGATTAGAGTATCGGTCGA | 0.562 |
| CTTTGAGATTTGCATTCATGATCTTAGATAGCCTAGGGAGATTAGAGTATCGGTCGA | 0.242 |
| TTCATCCCCACCCCCACTGCCTGACCCCAAGCCTAGGGAGATTAGAGTATCGGTCGA | 7.49 |
| AATGACCTTTGTCCAGCTGTGCCGAGCCTGGCCTAGGGAGATTAGAGTATCGGTCGA | 4.91 |
| ACCCACCCACCTATGTCCTTATCCTCATTGGCCTAGGGAGATTAGAGTATCGGTCGA | 0.831 |
| ATCTAGGTGAGGGATGAGGACTTTGATCAGGCCTAGGGAGATTAGAGTATCGGTCGA | 6.79 |

| Sequence | binding signal [log2 normalized intensity] |
| --- | --- |
| CTGGTTCTGCAAGGCAACTGACCTTTGGATGCCTAGGGAGATTAGAGTATCGGTCGA | 8.71 |
| GTTATCTATGGAACATGGACTTTGAACCTCGCCTAGGGAGATTAGAGTATCGGTCGA | 10.9 |
| ATTGTGAAACGTTTGAATTCTTGCCTATCCGCCTAGGGAGATTAGAGTATCGGTCGA | -0.841 |
| TCCTTCAGCGTGAACTTTGACATGAGAGAAGCCTAGGGAGATTAGAGTATCGGTCGA | 4.21 |
| CTGCTTGATAGCCATCTGGTGGACTTTGCTGCCTAGGGAGATTAGAGTATCGGTCGA | 6.09 |
| GGGCCCAGGGTTCTCTGTGACCTTTGGAAGGCCTAGGGAGATTAGAGTATCGGTCGA | 9.36 |
| CTTCTCCGCGGCGGGCCCTCGACCTTTGCCGCCTAGGGAGATTAGAGTATCGGTCGA | 5.8 |
| CACAAACATACAACCATCAAAGGTCACTTTGCCTAGGGAGATTAGAGTATCGGTCGA | 4.93 |
| TCACCATATCCCTGAGAGGCCAGTTTGACCGCCTAGGGAGATTAGAGTATCGGTCGA | 3.28 |
| TTCAAATTCTTTGCCATGACCTTTGAAGCCGCCTAGGGAGATTAGAGTATCGGTCGA | 7.52 |
| AATGGAGTTTGGTTTAAAGTTCAAGTCATAGCCTAGGGAGATTAGAGTATCGGTCGA | 2.74 |
| CACCTTTGGATCCAGCTCCTGATGTTTGGTGCCTAGGGAGATTAGAGTATCGGTCGA | 2.43 |
| TTCTCTCTTGGACTCTTGGACTCCCTGAAGGCCTAGGGAGATTAGAGTATCGGTCGA | 5.73 |
| CTCCTTGGAAGTCGCCGTGAGGTTATTTGCGCCTAGGGAGATTAGAGTATCGGTCGA | 0.914 |
| TTTGAAGGTTAAAGTCCATTTTTGAGGACCGCCTAGGGAGATTAGAGTATCGGTCGA | 6.47 |
| ACAGCACTGACCTTTGAGAGTCAACACTGAGCCTAGGGAGATTAGAGTATCGGTCGA | 3.53 |
| TCAAATATTTGGATAATGTGCCCTTTGTACGCCTAGGGAGATTAGAGTATCGGTCGA | 7.39 |
| TAACTTACAGTGCACTTTGACCGCTCATTTGCCTAGGGAGATTAGAGTATCGGTCGA | 6.77 |
| AAAGTCCATATTCTTTGTTTGGATGCCAAAGCCTAGGGAGATTAGAGTATCGGTCGA | 2.25 |
